Sfp inh: Sfp phosphopantetheinyl transferase inhibition. Q9F4F7. Biochemical Sfp PPTase activity, qHTS. Potency, µM, hits mostly inhibitors. 310,000 compounds, 3.5% hits;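 further: the enzyme is Sfp with the accession as filed and its product quenches rhodamine fluorescence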
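Buffer: 50 mM Hepes-Na pH 7.6, 10 mM MgCl2, 0.01% Nonidet P-40, 0.01% BSA. Enzyme 15 nM, pre-exposed to compound 15 min; substrates then added and fluorescence change tracked over 30 min.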
ClpP mod: qHTS Assay for Activators of ClpP; purified B. subtilis ClpP, FRET peptide cleavage, 20 min; 340,000 compounds, 1.9% hits; ATP-dependent Clp protease proteolytic subunit (Bacillus subtilis (strain 168)), P80244; Potency, µM (highest dose often 57.5 µM); active means well fitted falling curve with a large enough effect; inconclusive means small, poorly fitted or top-dose-only effect; inactive means no such curve, though single readings can be large or run the other way; further: the source files actives as falling curves though it sought activators and does not explain the sign; nearly all actives have a fitted effect of over 65% in size
Target sequence (P80244 whole entry, looked up): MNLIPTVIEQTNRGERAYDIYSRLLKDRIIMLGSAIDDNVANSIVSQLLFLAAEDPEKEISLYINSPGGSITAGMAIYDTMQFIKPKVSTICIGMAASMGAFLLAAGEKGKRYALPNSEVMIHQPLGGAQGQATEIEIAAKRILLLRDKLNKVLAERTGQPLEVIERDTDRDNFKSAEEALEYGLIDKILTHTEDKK
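Buffer: 100 mM Tris/HCl pH8, 100 mM KCl, 0.05% low protease BSA, 2.5% glycerol, 0.01% Tween-20. ClpP 10 microg/mL final; 20 min RT; delta FRET normalized to ADEP and DMSO controls.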
uPA surface inh: inhibitors of cell surface uPA generation | cell surface uPA generation assay, qHTS | Potency, µM (series often up to 38.3 µM), hits mostly inhibitors | 330,000 compounds, 0.31% hits | AID 540303; active means well fitted inhibition curve with a large enough effect; inconclusive means small, poorly fitted or top-dose-only effect; inactive means no such curve, though single readings can be large or run the other way; tested in mouse RAW 264.7 cells; further: nearly all actives have a fitted effect of over 55% in size
TCR activator: activators of T cell receptors; 330,000 tested, under 10 active; primary human leukocytes, anti-CD3, IL-2 HTRF, 48 h; Potency, µM (doses to about 9.22 µM), usual class: activators
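Primary human leukocytes incubated 48 hr with anti-CD3 beads plus compound, without co-stimulation. Secreted IL-2 measured by HTRF (europium cryptate/d2 anti-IL-2 pair, 320 nm excitation, 665 nm emission).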
A number is an active result. Most compounds without a hit are left out; they make up all but 4.2% or so of the library. Unless noted, the call rests on the fitted dose curve; in most records, active means well fitted curve in the direction sought with a large enough effect; inconclusive means small, poorly fitted or top-dose-only effect, or another doubt; inactive means no such curve, though single readings can be large; an effect the other way counts as inactive or inconclusive.

How did CCOc1ccc(N2CC(C(=O)Nc3ccccn3)CC2=O)cc1 (configuration not stated) do in these assays?
Sfp inh: inactive; uPA surface inh: inactive; TCR activator: inactive

Results for COc1cc(Cl)c(C)cc1NC(=O)c1cc2c(Cl)nc3ccc(C)cc3c2s1 ?
ClpP mod: inactive

How did CCOC(=O)NN1C(=O)c2ccccc2NC1c1ccc(OC)cc1 (configuration not stated) do in these assays?
Sfp inh: inactive; ClpP mod: 32µM; uPA surface inh: inactive; TCR activator: inactive

Results for CCCC(=O)OCCNc1cc(SCc2ccco2)c2nonc2c1[N+](=O)[O-] ?
Sfp inh: 11µM; ClpP mod: inactive; uPA surface inh: inactive; TCR activator: inactive

Results for FC(F)(F)c1ccccc1-c1cncnc1NCc1cccs1 ?
Sfp inh: inactive

How did COc1ccc(CCN2C(=O)COc3ccccc3C2C(=O)NC(C)(C)C)cc1OC (configuration not stated) do in these assays?
ClpP mod: inactive

Results for CC(=O)OC1C(=O)[C@@]2(C)C(O)CC3OC[C@]3(OC(C)=O)C2C(OC(=O)c2ccccc2)[C@]2(O)CC(OC(=O)C(O)C(NC(=O)c3ccccc3)c3ccccc3)C(C)=C1C2(C)C (some centres not stated) ?
Sfp inh: inactive

Results for COC(=O)C1CCN(C2CN(Cc3ccccc3)S(=O)(=O)C2)CC1 (configuration not stated) ?
ClpP mod: inactive

How did COc1ccc(NS(=O)(=O)c2ccc(N3CCCCS3(=O)=O)cc2)cc1Cl do in these assays?
ClpP mod: inactive

How did COCCC(=O)N1CCCC(C(=O)c2ccc(C(F)(F)F)cc2)C1 (configuration not stated) do in these assays?
Sfp inh: inactive; uPA surface inh: inactive; TCR activator: inactive

What do the screens show for `Cc1nc2ccccc2c2oc(C(=O)N3CCN(C(=O)c4ccco4)CC3)cc12`?
Sfp inh: 71µM; ClpP mod: inactive; uPA surface inh: inactive; TCR activator: inactive

What do the screens show for `O=C(COC(=O)c1ccc(Br)o1)Nc1nc2ccccc2s1`?
Sfp inh: inactive; ClpP mod: inactive; uPA surface inh: inactive; TCR activator: inactive

How did COc1cc(/C=C/C(=O)O)cc(S(=O)(=O)Nc2ccc3nc(C)sc3c2)c1OC do in these assays?
Sfp inh: 40µM; uPA surface inh: inactive; TCR activator: inactive

How did CCc1ccccc1NC(=O)Cn1ccn(-c2cc(C)cc(C)c2)c(=O)c1=O do in these assays?
ClpP mod: inactive

What do the screens show for `O=[N+]([O-])c1cc(S(=O)(=O)C(F)(F)F)ccc1Sc1nc2ccccc2[nH]1`?
Sfp inh: inactive; ClpP mod: 25µM; uPA surface inh: inactive; TCR activator: inactive

Results for CN1c2ccccc2C(C)(C)C12C=Nc1c(cc(N3CCOCC3)c3ccccc13)O2 (configuration not stated) ?
Sfp inh: inactive; ClpP mod: 28µM; uPA surface inh: inactive; TCR activator: inactive

What do the screens show for `COC(=O)c1ccc(C2=NOC(C)(c3sc(-c4ccc(Cl)cc4)nc3C)C2)cc1` (configuration not stated)?
Sfp inh: inactive; ClpP mod: 25µM; uPA surface inh: inactive; TCR activator: inactive

How did CCOC(=O)/C(=N\Nc1ccccc1)P(=O)(c1ccccc1)c1ccccc1 do in these assays?
Sfp inh: 20µM; uPA surface inh: inactive; TCR activator: inactive

Results for Cc1ccc(OCCSc2nc3ccccc3n2CC(=O)NC(C)C)cc1 ?
ClpP mod: inactive

How did O=C(CCS(=O)(=O)c1nc(-c2cccs2)cc(C(F)(F)F)n1)Nc1ccc(F)c(Cl)c1 do in these assays?
ClpP mod: 22µM

How did CC(C)OCCCNC(=S)N1CCC(C(=O)c2ccc(Cl)cc2)CC1 do in these assays?
Sfp inh: inactive; ClpP mod: inactive; uPA surface inh: inactive

How did COc1ccc(-n2cccc2/C=C2/NC(=O)N(c3cccc(Cl)c3)C2=O)cc1 do in these assays?
Sfp inh: inactive; ClpP mod: 25.1µM; uPA surface inh: inactive; TCR activator: inactive

How did COc1cc2c(cc1OC)CN(C(=O)CSC1=NCCS1)CC2 do in these assays?
ClpP mod: inactive

How did C=CCOc1ccc(C=CC(=O)c2c(O)c(OC)c(OC)c(OC)c2OC)cc1 do in these assays?
ClpP mod: inactive; uPA surface inh: inactive; TCR activator: inactive

How did Cc1ccc2c(c1)-c1onc(C(=O)N(C)c3ccc(F)cc3)c1CO2 do in these assays?
ClpP mod: inactive

Results for O=C1C2=C(c3ccccc31)[N+](=O)C1CCCCC1N2[O-] (configuration not stated) ?
Sfp inh: inactive; ClpP mod: inactive; uPA surface inh: inactive; TCR activator: inactive

What do the screens show for `COc1ccc(C)cc1NC(=O)c1oc2ccc(S(=O)(=O)N(C)C3CCCCC3)cc2c1C`?
ClpP mod: inactive

Results for O=C(c1ccco1)N1CCN(C(=O)c2cn(-c3ccccc3)nc2-c2ccc(F)cc2)CC1 ?
ClpP mod: inactive; uPA surface inh: inactive; TCR activator: inactive

What do the screens show for `CCC1(C)Cc2c(sc3[nH]c(=O)[nH]c(=O)c23)CS1` (configuration not stated)?
Sfp inh: 22µM; ClpP mod: inconclusive; uPA surface inh: inactive; TCR activator: inactive

How did CC1CCN(c2oc(-c3ccc(COc4ccccc4)o3)nc2C#N)CC1 do in these assays?
ClpP mod: 15.8µM

How did CSc1nc(N2CCOCC2)c2c(c1C#N)CCCCC2 do in these assays?
Sfp inh: inactive; ClpP mod: inactive; uPA surface inh: inactive; TCR activator: inactive

How did Cc1ccc2oc(-c3ccc(Cl)c(NC(=O)c4cc5ccccc5o4)c3)nc2c1 do in these assays?
ClpP mod: inactive

Results for CCN(CC)c1cc2c(cc1F)c(=O)c(S(=O)(=O)c1ccc(OC)cc1)cn2Cc1ccccc1 ?
ClpP mod: 31.6µM

How did Cc1ccc2c(c1)C(C)CC(C)(C)N2C(=O)CN1CCN(C)CC1 (configuration not stated) do in these assays?
Sfp inh: 56µM; ClpP mod: inactive; uPA surface inh: inactive; TCR activator: inactive

What do the screens show for `Cc1ccc2nc(-c3ccc(C)o3)c(Nc3ccc(Cl)cc3)n2c1`?
ClpP mod: 14µM

Results for O=C(Cn1sc2ccccc2c1=O)NC12CC3CC(CC(C3)C1)C2 ?
Sfp inh: 2.51µM; ClpP mod: inactive; uPA surface inh: inactive; TCR activator: inactive

What do the screens show for `Cc1cccc(C(=O)N[C@H](C(=O)Nc2ccc(S(=O)(=O)NC3=NCCCCC3)cc2)C(C)C)c1`?
Sfp inh: inactive; ClpP mod: 35µM; TCR activator: inactive

What do the screens show for `Nc1c(C(=O)OCC2CCCO2)c2nc3ccccc3nc2n1C1CCCC1` (configuration not stated)?
Sfp inh: inactive; ClpP mod: 25µM; uPA surface inh: inactive; TCR activator: inactive

How did CC(CNC(=O)c1cncc(O)c1)NC(=O)c1cncc(O)c1 (configuration not stated) do in these assays?
Sfp inh: 79µM; ClpP mod: inactive; uPA surface inh: inactive; TCR activator: inactive

What do the screens show for `CCc1ccc(CNC(=O)c2ccc(CSc3nc4ccncc4n3Cc3ccccc3)cc2)cc1`?
ClpP mod: 32µM

Screens deposited in PubChem by National Center for Advancing Translational Sciences (NCATS).
